A selection: hits, their analogues and other compounds. The true share with any hit is near 5.9%.
KB-3-1 cytotox – kills parental KB-3-1 adenocarcinoma cells; 1.4% of 400,000 active; KB-3-1 viability, CellTiter-Glo ATP luminescence, 72 h; Potency, µM (series often up to 46.1 µM), actives largely listed as cytotoxic; note: nearly all actives have a fitted effect of over 60% in size
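Here the drug-naive KB-3-1 line serves as comparator for MDR sub-line selectivity; cells received compound titrations, 72 h at 37 °C, then CellTiter-Glo readout.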
ATXN viability – viability counter-screen for ATXN expression inhibitors; S2 cells (HEK-293 line with an ATXN2-luciferase reporter) viability, CellTiter-Fluor protease fluorescence, 24 h; Potency, µM (titrated, usually from 56.7 µM), usual class: cytotoxic; 0.49% of 400,000 active; note: nearly all actives have a fitted effect of over 40% in size
HepG2 viability – kills HepG2 cells in TGF-b inhibitor counter-screen; 0.76% of 410,000 active; AID 588856; Potency, µM (highest dose often 46.1 µM), hits mostly cytotoxic; HepG2 CAGA-GFP viability, ATP luminescence, 18 h
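CellTiter-Glo luminescence gave cytotoxicity after 18 hours at 37 degrees C. The cells were HepG2 CAGA-GFP in 1% FBS DMEM, stimulated with 500 pg/mL TGF-beta after compound addition. %Activity was normalised to no-cell wells (complete cell-killing) and DMSO (no toxicity), and curves were fitted and classified.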
ATXN2 expr inh – inhibitors of ATXN2 expression. HEK-293 ATXN2-luciferase reporter, luminescence, 24 h. Potency, µM (top dose mostly 57 µM), actives largely listed as inhibitors. 0.72% of 360,000 active. AID 1745845; note: nearly all actives have a fitted effect of over 55% in size
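ATXN2-luciferase reporter cells (luciferase flanked by upstream and downstream ATXN2 gene portions) were treated 24 h at 37 °C with compounds at up to 57 uM. SteadyGlo luminescence gave expression; GF-AFC fluorescence gave viability.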
KB-V1 MDR tox – kills drug-selected multidrug resistant KB-V1 cells. KB-V1 MDR cells viability, CellTiter-Glo, 72 h. Potency, µM (series often up to 46.1 µM), usual class: cytotoxic. 3.4% of 400,000 active; note: nearly all actives have a fitted effect of over 60% in size
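In this primary screen, KB-V1 cells overexpressing P-gp are incubated with library compounds (lowest to highest concentration) for 72 h at 37 degrees C before a luminescent ATP viability read.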
TGFb inhibitor – inhibitors of TGF-b signaling. 1.2% of 410,000 active. Potency, µM (series often up to 46.1 µM), hits mostly inhibitors. HepG2 CAGA-GFP TGF-b/SMAD3 reporter, GFP fluorescence, 18 h; TGF-beta stimulated, 500 pg/mL final; note: nearly all actives have a fitted effect of over 65% in size
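HEPG2 CAGA-GFP cells (1000/well, DMEM with 1% FBS) were pre-incubated 2 h at 37 degrees C, given compound by pin tool, then stimulated with TGF-beta at 500 pg/mL final for 18 h before per-cell GFP fluorescence imaging.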
Numbers stand for hits; 0 = inactive; ? = inconclusive; - = not tested or not shown. Calls come from the whole dose curve; as a rule, active = well fitted curve in the direction sought with a large enough effect; inconclusive = small, poorly fitted or top-dose-only effect, or another doubt; inactive = no such curve, though single readings can be large; an effect the other way counts as inactive or inconclusive.

SMILES	KB-3-1 cytotox	ATXN viability	HepG2 viability	ATXN2 expr inh	KB-V1 MDR tox	TGFb inhibitor
CC=CC(=O)N(CC)c1ccccc1C	-	-	-	0	-	-
Cc1ccc(C(C(=O)NC2CCCC2)N(C(=O)Cc2cccs2)c2ccc3c(c2)OCCO3)cc1 (stereo not given)	0	0	0	0	20.6µM	0
COc1cccc(-c2nc(C(N)=O)c3[nH]c(=O)n(-c4cccc(Cl)c4)c3n2)c1OC	0	0	0	0	0	0
CN[C@@H]1CN(c2ccc3c(=O)c(C(=O)O)cn(-c4nccs4)c3n2)C[C@@H]1OC	-	-	-	11µM	-	-
COc1cc(OC)cc(-c2ncc3ccccn23)c1	21µM	0	0	0	?	?
O=C(Nc1ccccc1Cl)c1cc(C2CCCN(S(=O)(=O)c3cccs3)C2)on1 (stereo not given)	0	0	11µM	0	0	?
COC(=O)c1cc(S(=O)(=O)N2CCN(c3ccc(OC)cc3)CC2)c[nH]1	-	-	0	-	-	?
O=C(CSc1n[nH]c(-c2ccccc2)n1)NCCCc1ccccc1	0	-	0	-	0	?
O[C@@H]1CN(CC2CCCCC2)[C@@H](c2ccc(Cl)cc2)C[C@H]1n1cc(C2CC2)nn1	?	20µM	0	?	?	0
O=Cc1cc2ccccc2nc1SCc1ccc(Cl)c(Cl)c1	4.6µM	0	0	0	5.8µM	0
O=C(NCc1ccco1)C1CC(c2cc(C(F)(F)F)cc(C(F)(F)F)c2)=NO1 (stereo not given)	4.11µM	0	0	0	10.3µM	0
CCc1nnc(NC(=O)c2cccc(C(=O)Nc3nnc(CC)s3)n2)s1	?	?	0	?	?	0.251µM
CCc1nc2ccc(C(=O)N3CCN(S(=O)(=O)CC)CC3)cn2c1N(CCC(C)C)CCN(C)C	0	0	0	0	0	0
CC(=O)c1ccc(-c2nc3c4ccccc4ccn3c2C(C)=O)o1	?	?	0	?	7.31µM	?
CCOc1ccccc1NC(=O)C1COc2ccccc2O1 (stereo not given)	0	0	0	-	0	0
Cc1ccc(CNC(=O)c2cnc(N3CCCCC3)c3ccccc23)cc1	0	-	0	-	0	11.2µM
Cc1c(Cl)ccc2c1NC(=O)[C@]21N[C@@H](Cc2ccccc2)[C@H]2C(=O)N(c3ccc(F)cc3)C(=O)[C@H]21	?	?	0	0	9.2µM	10µM
CC(=O)NCC(=O)OCC(=O)c1ccc(C)c(C)c1	0	0	0	0	0	0
COc1ccc(CCC(C)=O)cc1	-	0	-	0	-	-
O=C(O)c1ccc(NC(=O)c2cccc(N3C(=O)C4C5CCC(C5)C4C3=O)c2)cc1 (stereo not given)	0	?	0	0	?	0
Cc1ccc(-n2cc(C(=O)OCc3ccc(Cl)cc3)c3ccccc3c2=O)cc1	0	-	0	-	0	0
COc1ccc(C2CC(=O)N3C(=C2C#N)SCC3(O)c2ccccc2)cc1 (stereo not given)	0	0	0	0	20.6µM	0
CCOC(=O)[C@]12CCC=C1N(Cc1cccc3ccccc13)C(=O)[C@H](CC(=O)N1CCN(C(=O)c3ccco3)CC1)C2	?	?	-	0	0	-
COc1ccc2cnnc(SCC(=O)Nc3ccc(C(C)=O)cc3)c2c1OC	0	?	0	0	5.2µM	0
CCOC(=O)c1ccc(N(C(=O)c2ccccc2)c2ccccc2)cc1	0	-	0	-	0	?
O=C(Nc1ccc(F)c(Cl)c1)c1cc(C2CCCN(C(=O)CCc3ccccc3)C2)on1 (stereo not given)	0	?	0	0	0	0
COc1ccc(C(=O)c2ccccc2CN2C(=O)c3ccccc3C2=O)cc1	0	0	0	0	16µM	0
COc1ccc2oc(=O)c(C(=O)Nc3ccc(C(=O)O)cc3)cc2c1	0	0	0	0	0	0
CCOC(=O)c1ccc(NC(=O)CCc2nc(-c3cccc(C)c3)no2)cc1	?	0	0	0	20.6µM	0

High-throughput results (PubChem)
